The target in one assay is T1, Arginase-2, mitochondrial (Homo sapiens) (UniProt P78540).
T1 sequence (whole entry): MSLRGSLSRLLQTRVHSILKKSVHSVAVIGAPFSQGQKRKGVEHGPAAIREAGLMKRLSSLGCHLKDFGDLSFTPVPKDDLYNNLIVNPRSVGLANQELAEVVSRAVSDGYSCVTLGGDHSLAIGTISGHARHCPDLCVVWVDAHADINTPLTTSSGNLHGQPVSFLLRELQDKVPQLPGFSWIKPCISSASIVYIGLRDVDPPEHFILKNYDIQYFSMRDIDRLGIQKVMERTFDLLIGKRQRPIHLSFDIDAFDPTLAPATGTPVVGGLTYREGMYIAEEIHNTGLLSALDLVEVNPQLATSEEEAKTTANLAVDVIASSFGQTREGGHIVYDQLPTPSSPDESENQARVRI
The experiment in a line: in vitro enzyme assay to detect the production of urea directly proportional to the activity of Arginase II. It is filed as functional. Also on record: scale not given: in the data most compounds retested in dose-response had high values. The conditions noted are these: 30 µM.
`CC1=Nc2c(c(=O)[nH]n2C2CCCC2)C(c2cccnc2)S1` (centres undefined): the Percent Effect came out at 7.03%.

Regarding `CC(C)CS(=O)(=O)CC(=O)N1CCCC1c1noc(C2CC2)n1` (centres undefined), the Percent Effect came to 5.95%.

Take `CC1=Nc2c(c(=O)[nH]n2C2CCCCC2)C(c2ccc(C(=O)O)cc2)S1` (centres undefined): the Percent Effect was 5.95%.

With `O=C(NCC1CC1)[C@@H]1CCO[C@@H]2CCN(CCc3ccccc3)C[C@H]21`, the Percent Effect is 1.62%.

For `CC(C)(C)OC(=O)Cn1cccc(S(=O)(=O)N2CCCC2)c1=O`, the Percent Effect is 7.03%.

On to `CC1CCN(S(=O)(=O)c2cccn(CC(=O)NC(C)(C)C)c2=O)CC1`, for which the Percent Effect was 8.11%.

`COc1ccc(C(=O)N2C[C@@H](C(=O)O)[C@H](c3cccc(F)c3)C2)c(O)c1`: the Percent Effect came to 7.03%.

`Cc1nn(C)cc1C(=O)N1CCCC(c2nccn2Cc2cscn2)C1` (centres undefined): the Percent Effect was -12.4%.

For `Cc1cc(C(=O)N2CCCC(c3nccn3Cc3cscn3)C2)on1` (centres undefined), the Percent Effect was 9.19%.

Turning to `COCc1ccc(C(=O)N(CCC#N)Cc2ccccn2)cc1`, the Percent Effect worked out at 0.54%.

In the case of `CCCc1n[nH]cc1C(=O)NCC1COc2cc(OC)ccc2C1` (centres undefined), the Percent Effect was determined as 8.11%.

With `O=C(NCc1ccccn1)[C@]12COC[C@H]1CN(Cc1cccnc1)C2`, the Percent Effect is -5.95%.

`CC(C)N(C)C(=O)c1coc(CN2CCN(c3ccccc3F)CC2)n1`: the Percent Effect amounted to 7.03%.

On to `CC(C)(C)OC(=O)Cn1cccc(S(=O)(=O)N2CCCCCC2)c1=O`, for which the Percent Effect was 5.95%.

On to `COc1ccc(C(=O)N2C[C@@H](C(=O)O)[C@H](c3ccccc3)C2)c(O)c1`, for which the Percent Effect amounted to 9.19%.

Regarding `Cc1nc(NCC2CC2)nc2c1COCC21CCN(S(=O)(=O)C2CC2)C1` (centres undefined), the Percent Effect was determined as 7.03%.

Regarding `COc1ccccc1Oc1ncccc1CNC(=O)C(C)CN` (centres undefined), the Percent Effect amounted to 11.3%.

As to `OC(CN(Cc1ccccc1)Cc1cscn1)c1cccs1` (centres undefined), the Percent Effect turned out to be 8.11%.

For the molecule `FC(F)(F)C1CCc2nnc(CNCc3cccs3)n2C1` (centres undefined), the Percent Effect was determined as 2.7%.

For the molecule `Cc1ccc2c(c1)CCC2NCc1c(C)nn(CCO)c1C` (centres undefined), the Percent Effect turned out to be 3.78%.

A further assay is filed under the species Homo sapiens. The experiment in a line: To identify inhibition of the IFN signalling (Jak-Stat) pathway via expression of an eGFP reporter gene under the control of an IFN-stimulated response element (ISRE) containing MxA promoter. The conditions noted are these: 30 µM. Also on record: scale not given: direction of the effect not stated beside the values. The assay is classed as functional. (A reporter such as luciferase makes a cellular process visible.)
Regarding `Cc1cnc(CN2CCCC(c3cc(C(N)=O)[nH]n3)C2)cn1` (centres undefined), the Percent Effect was found to be 6.6%.

`CC(C)c1nc(C2CCCN(C(=O)c3ccnc(N(C)C)c3)C2)no1` (centres undefined): the Percent Effect amounted to 26.1%.

On to `Cc1cnn(CC2CCCN2C(=O)c2cccnc2N(C)C)c1` (centres undefined), for which the Percent Effect is -17.9%.

Consider `CC(NC(=O)NCc1cccc(Cl)c1)(C(=O)O)c1ccco1` (centres undefined), for which the Percent Effect was -2.55%.

For the origin of these results see ChEMBL document CHEMBL3988442, “University of Dundee, Small-Polar-MMV Screening Library” (2021).
